Data reported in PubChem BioAssay (NCATS).
Values joined by “and” are separate entries in the source; they are usually repeats but may differ in a detail not shown here. Equal entries are not always repeated. Results filed as inconclusive are left out. A call without a number means that no potency is given here. Some compounds were tested as several samples or in several runs, with calls that do not always agree. Active and inactive are the calls of the source. Calls follow the shape of the dose curve; as a rule, active = well fitted curve in the direction sought with a large enough effect; inconclusive = small, poorly fitted or top-dose-only effect, or another doubt; inactive = no such curve, though single readings can be large; an effect the other way counts as inactive or inconclusive.

Molecular target: Nuclear receptor ROR-gamma (Homo sapiens) (UniProt P51449)
Sequence (P51449 whole entry, looked up): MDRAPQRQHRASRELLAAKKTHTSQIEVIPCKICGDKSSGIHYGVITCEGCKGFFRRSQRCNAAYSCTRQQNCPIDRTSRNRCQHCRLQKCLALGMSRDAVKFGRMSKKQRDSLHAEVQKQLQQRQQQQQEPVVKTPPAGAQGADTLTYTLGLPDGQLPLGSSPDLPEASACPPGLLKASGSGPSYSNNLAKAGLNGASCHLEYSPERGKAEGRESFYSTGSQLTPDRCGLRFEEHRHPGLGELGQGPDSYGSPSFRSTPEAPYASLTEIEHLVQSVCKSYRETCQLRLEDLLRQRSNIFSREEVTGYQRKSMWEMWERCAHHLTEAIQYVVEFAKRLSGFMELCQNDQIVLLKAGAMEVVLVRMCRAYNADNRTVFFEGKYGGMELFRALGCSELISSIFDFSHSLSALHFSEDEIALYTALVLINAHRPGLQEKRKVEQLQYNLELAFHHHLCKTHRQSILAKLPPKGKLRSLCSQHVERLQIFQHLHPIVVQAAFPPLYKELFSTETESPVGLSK
Experiment: qHTS assay for small molecule antagonists of the retinoid-related orphan receptor gamma (ROR-gamma) signaling pathway (AID 651802); also: nearly all actives have a fitted effect of over 60% in size; also: potency is read from the fitted curve at half-maximal effect
Details: ROR-gamma antagonist cell reporter assay; series mostly up to 92.2 µM
Procedure, shortened: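 CHO cells with TET-inducible ROR-gamma and RORE-luciferase reporter, dosed then doxycycline-induced. After 16 h at 37C, One-Glo luminescence read; decreased signal indicates antagonism.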

SMILES | Potency
NCC(O)c1ccc(O)cc1 (stereo unspecified) | inactive
OCCOc1ccccc1 | inactive
CCCC(C)(COC(N)=O)COC(=O)NC(C)C (stereo unspecified) | inactive
Oc1ccccc1-c1ccccc1 | inactive
Oc1cccc2cccnc12 | inactive and 3.35 µM (active)
CNCC(O)c1ccc(O)cc1 (stereo unspecified) | inactive
N[C@@H](Cc1ccc(N(CCCl)CCCl)cc1)C(=O)O | 26.6 µM (active)
COc1cc2c(c(OC)c1OC)-c1ccc(OC)c(=O)cc1[C@@H](NC(C)=O)CC2 | 335 nM (active) and 119 nM (active)
CC(C)C(=O)Nc1ccc([N+](=O)[O-])c(C(F)(F)F)c1 | 23.7 µM (active)
CCOP(=S)(OCC)Oc1cc(C)nc(C(C)C)n1 | inactive
c1ccc2c(c1)Nc1ccccc1S2 | inactive

Molecular target: Tyrosine-protein kinase Yes (Homo sapiens) (UniProt P07947)
Sequence (P07947 whole entry, looked up): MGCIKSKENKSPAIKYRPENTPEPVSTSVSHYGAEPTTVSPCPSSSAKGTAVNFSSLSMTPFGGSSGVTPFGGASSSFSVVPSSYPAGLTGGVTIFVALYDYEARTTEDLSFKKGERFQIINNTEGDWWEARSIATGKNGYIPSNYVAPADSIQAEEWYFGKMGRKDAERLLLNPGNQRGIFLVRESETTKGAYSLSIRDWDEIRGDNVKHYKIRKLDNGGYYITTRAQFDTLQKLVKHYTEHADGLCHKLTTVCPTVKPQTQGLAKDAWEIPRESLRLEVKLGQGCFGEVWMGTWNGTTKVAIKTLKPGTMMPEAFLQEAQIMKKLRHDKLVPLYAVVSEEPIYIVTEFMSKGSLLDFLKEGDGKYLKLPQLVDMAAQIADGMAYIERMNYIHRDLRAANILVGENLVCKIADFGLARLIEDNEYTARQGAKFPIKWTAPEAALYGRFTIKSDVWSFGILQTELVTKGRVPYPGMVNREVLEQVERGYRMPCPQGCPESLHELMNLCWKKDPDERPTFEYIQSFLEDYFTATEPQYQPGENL
Experiment: qHTS for small molecule inhibitors of Yes1 kinase: Primary Screen (AID 686947); also: nearly all actives have a fitted effect of over 60% in size; also: potency is read from the fitted curve at half-maximal effect
Details: Yes1 kinase biochemical qHTS inhibition; series mostly up to 76.9 µM
Procedure, shortened: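 Yes1 (4 nM) preincubated 20 min with compound, then 60 min room-temperature reaction with 0.1 mM ATP and 0.3 mg/mL poly(E4Y) in pH 7.5 Tris, 10 mM MgCl2. ADP measured by ADP-Glo luminescence, normalised to enzyme/no-enzyme controls.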

SMILES | Potency
Cc1cc(SCc2sc(-c3ccc(C(F)(F)F)c(F)c3)nc2C)ccc1OCC(=O)O | inactive
Cc1sc2c(c1C)C(c1ccc(Cl)cc1)=N[C@@H](CC(=O)OC(C)(C)C)c1nnc(C)n1-2 | inactive
Cn1c(CCCC(=O)O)nc2cc(N(CCCl)CCCl)ccc21 | inactive
Cn1cc(C2=C(c3cn(C4CCN(Cc5ccccn5)CC4)c4ccccc34)C(=O)NC2=O)c2ccccc21 | inactive
COC1(CS(=O)c2ccccc2)CCN(CCc2c[nH]c3ccc(F)cc23)CC1 (stereo unspecified) | inactive
C[C@@H]1[C@@H](CC(C[C@H]2O[C@@H]3O[C@]4(C)CC[C@@H]5[C@H](C)CC[C@@H]([C@H]2C)[C@@]35OO4)C[S+](=O)([O-])c2ccc(COC(=O)N(C)C)cc2)O[C@@H]2O[C@]3(C)CC[C@H]4[C@H](C)CC[C@@H]1[C@@]24OO3 (stereo partly specified) | inactive
O=c1c(O)c(-c2ccc(O)c(O)c2)oc2cc(O)cc(O)c12 | 15.4 µM (active)
CC1=C2C[C@@H]3[C@@H](CC=C4C[C@@H](O)CC[C@@]43C)[C@@H]2CC[C@]12O[C@H]1C[C@H](C)CN[C@H]1[C@H]2C | inactive
C[C@]12CCC(=O)C(O)=C1CC[C@@H]1[C@@H]2CC[C@]2(C)C(=O)CC[C@@H]12 | inactive

Tested on: not listed separately
Experiment: qHTS for small molecule inhibitors of Yes1 kinase: Counter Assay (AID 686950);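 also: no kinase present so only ADP-Glo detection of a fixed ADP amount is tested; luminescence from ADP-Glo reporting ADP in a fixed ATP and ADP mixture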
Details: series mostly up to 76.9 µM
Procedure, shortened: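 Enzyme-free detection counter-screen: compounds preincubated 20 min in buffer, then 0.08 mM ATP plus 0.02 mM ADP added for 60 min at room temperature; ADP-Glo luminescence. Buffer 50 mM Tris pH 7.5, 10 mM MgCl2, 150 mM NaCl; normalized to ATP+ADP and ATP-only controls.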

SMILES | outcome
Cc1cc(SCc2sc(-c3ccc(C(F)(F)F)c(F)c3)nc2C)ccc1OCC(=O)O | inactive
Cc1sc2c(c1C)C(c1ccc(Cl)cc1)=N[C@@H](CC(=O)OC(C)(C)C)c1nnc(C)n1-2 | inactive
Cn1c(CCCC(=O)O)nc2cc(N(CCCl)CCCl)ccc21 | inactive
Cn1cc(C2=C(c3cn(C4CCN(Cc5ccccn5)CC4)c4ccccc34)C(=O)NC2=O)c2ccccc21 | inactive
COC1(CS(=O)c2ccccc2)CCN(CCc2c[nH]c3ccc(F)cc23)CC1 (stereo unspecified) | inactive
C[C@@H]1[C@@H](CC(C[C@H]2O[C@@H]3O[C@]4(C)CC[C@@H]5[C@H](C)CC[C@@H]([C@H]2C)[C@@]35OO4)C[S+](=O)([O-])c2ccc(COC(=O)N(C)C)cc2)O[C@@H]2O[C@]3(C)CC[C@H]4[C@H](C)CC[C@@H]1[C@@]24OO3 (stereo partly specified) | inactive
CC1=C2C[C@@H]3[C@@H](CC=C4C[C@@H](O)CC[C@@]43C)[C@@H]2CC[C@]12O[C@H]1C[C@H](C)CN[C@H]1[C@H]2C | inactive
C[C@]12CCC(=O)C(O)=C1CC[C@@H]1[C@@H]2CC[C@]2(C)C(=O)CC[C@@H]12 | inactive

Molecular target: Arylsulfatase A (Homo sapiens) (UniProt P15289)
Sequence (P15289 whole entry, looked up): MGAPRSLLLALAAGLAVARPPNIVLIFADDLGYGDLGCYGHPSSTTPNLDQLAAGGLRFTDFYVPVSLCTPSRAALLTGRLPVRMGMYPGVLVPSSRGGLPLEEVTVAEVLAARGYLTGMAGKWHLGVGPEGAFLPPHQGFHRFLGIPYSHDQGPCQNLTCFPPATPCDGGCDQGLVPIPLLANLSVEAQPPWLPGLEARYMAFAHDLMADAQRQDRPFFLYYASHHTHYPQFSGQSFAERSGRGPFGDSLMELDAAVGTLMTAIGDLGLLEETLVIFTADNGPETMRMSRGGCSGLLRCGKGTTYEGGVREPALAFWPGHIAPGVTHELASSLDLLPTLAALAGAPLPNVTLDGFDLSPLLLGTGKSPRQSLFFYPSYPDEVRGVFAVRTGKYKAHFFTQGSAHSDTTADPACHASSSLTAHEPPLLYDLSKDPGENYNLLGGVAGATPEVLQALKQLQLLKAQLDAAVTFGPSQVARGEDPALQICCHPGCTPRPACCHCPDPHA
Experiment: qHTS screen for enhancers of Arylsulfatase A (ASA1): LOPAC Validation Assay (AID 720538)
Details: ASA enzyme activity, LOPAC qHTS enhancer assay; series mostly up to 57.5 µM
Procedure, shortened: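 SV40-transformed skin fibroblasts from an MLD patient (ASA-I179S) were treated with compounds for 48h at 37 degree C, then lysed with 0.5mM pNCS final substrate for 14h at room temperature; NaOH stop, fluorescence read (Ex=525 nm; Em=598 nm).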

SMILES | Potency
NCC(O)c1ccc(O)cc1 (stereo unspecified) | inactive
CCCC(C)(COC(N)=O)COC(=O)NC(C)C (stereo unspecified) | inactive
C[C@@H]1O[C@@H](O[C@H]2C[C@@H](O)[C@]3(CO)[C@H]4[C@H](O)C[C@]5(C)[C@@H](C6=CC(=O)OC6)CC[C@]5(O)[C@@H]4CC[C@]3(O)C2)[C@H](O)[C@H](O)[C@H]1O | inactive
Nc1ccncc1 | inactive
C=C(C)[C@H]1Cc2c(ccc3c2O[C@@H]2COc4cc(OC)c(OC)cc4[C@@H]2C3=O)O1 | inactive
CNCC(O)c1ccc(O)cc1 (stereo unspecified) | inactive
O=c1[nH]c2ccccc2n1C1CCN(CCCC(c2ccc(F)cc2)c2ccc(F)cc2)CC1 | inactive
C[C@]12CCC(=O)C(O)=C1CC[C@@H]1[C@@H]2CC[C@]2(C)C(=O)CC[C@@H]12 | inactive
